Laboratory results reported in PubChem BioAssay (Tox21).
Inconclusive results are not listed. A call without a number means that no potency is given here. Calls of active or inactive are those of the source. The call rests on the fitted dose curve; in most records, active means well fitted inhibition curve with a large enough effect in the repeat runs; inconclusive means weak or mixed curves; inactive means no such curve, though single readings can be large or run the other way.

Assay: qHTS assay to identify small molecule antagonists of the thyroid receptor (TR) signaling pathway (AID 743065); further: nearly all actives have a fitted effect of over 55% in size
Details: GH3.TRE-Luc, T3-stimulated luciferase inhibition, 23.5 h; series mostly up to 70.3 µM
Summary of the method: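 GH3.TRE-Luc rat pituitary cells (two TREs driving luciferase) were dosed with compound, then stimulated with 1 nM T3 (final) for 23.5 h at 37 C. ONE-Glo luminescence was the read-out, with CellTiter-Fluor fluorescence as the cytotoxicity counter-screen.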
For `O=c1[nH]cnc2[nH]cc(CN3CCCCC3)c12`, the Potency was “inactive”. In the case of `O=C(O)c1ccc(OCCn2ccnc2)cc1`, the Potency is reported as “inactive”. For `CNC[C@@H]1CC[C@@H](N)[C@@H](O[C@H]2[C@H](O)[C@@H](O[C@H]3OC[C@](C)(O)[C@H](NC)[C@H]3O)[C@H](N)C[C@@H]2N)O1`, the Potency was “inactive”. For `CN(CCO)CC(O)Cn1cnc2c1c(=O)n(C)c(=O)n2C` (stereo not given) (tested in a mixture with another compound), the Potency was “inactive”. For `Nc1ccn(C[C@@H](CO)OCP(=O)(O)O)c(=O)n1`, the Potency was “inactive”. For `CN=C(NC)NCc1ccccc1`, the Potency was “inactive”. In the case of `C[N+](C)(CCCCCC[N+](C)(C)C1c2ccccc2-c2ccccc21)C1c2ccccc2-c2ccccc21`, the Potency is reported as “inactive”. With `Nc1ncnc(Nc2ccc(Cl)cc2)n1` the Potency was “inactive”. For `O=P(O)(O)OC(Cn1cncn1)(Cn1cncn1)c1ccc(F)cc1F`, the Potency was “inactive”. With `C[C@]12C=CC(=O)C=C1CC[C@@H]1[C@@H]2[C@@H](O)C[C@@]2(C)[C@H]1CC[C@]2(O)C(=O)COC(=O)CCC(=O)O` the Potency was “inactive”. For `CCCC(=O)N1CCCN(c2nc(N)c3cc(OC)c(OC)cc3n2)CC1`, the Potency was “inactive”. In the case of `OCC(O)COc1ccc(Cl)cc1` (stereo not given), the Potency is reported as “inactive”. For `C[C@]12CCC(=O)C=C1CC[C@@H]1[C@@H]2[C@@H](O)C[C@@]2(C)[C@H]1CC[C@]2(O)C(=O)COP(=O)(O)O`, the Potency was “inactive”. For `Cc1ccccc1CNc1ncnc2c1ncn2[C@@H]1O[C@H](CO)[C@@H](O)[C@H]1O`, the Potency was “inactive”. In the case of `CC(=O)OC[C@H]1O[C@@H](O[C@H]2[C@H](O)[C@@H](OC(=O)c3ccccc3C(=O)O)[C@H](O)O[C@@H]2COC(C)=O)[C@H](O)[C@@H](OC(=O)c2ccccc2C(=O)O)[C@@H]1O`, the Potency is reported as “inactive”.
